From ChEMBL document CHEMBL3988442, “University of Dundee, Small-Polar-MMV Screening Library” (2021)
About 13,000 (27%) of roughly 48,000 compounds showed an effect of 50% or more. Some of the results follow.

system: Wolbachia pipientis; assay: Anti-Wolbachia Cell-Based Screen; type: functional; parameters: scale not given: in the data most compounds retested in dose-response had high values; settings: 5 µM

With `Cn1ccnc1CN(CCO)C(=O)C1CCN(C(=O)C2CC2)CC1` as the compound, how does the “Percent Effect” value read?
The value was -5.097%.

With `NC(=O)CCOc1nc(-c2ccccc2Cl)no1` as the compound, how does the “Percent Effect” value read?
The value was -3.331%.

With `O=c1c(C(F)(F)F)cccn1Cc1nnc(-c2cccnc2)o1` as the compound, how does the “Percent Effect” value read?
Its value is -24.3%.

`COc1cccn(CC(=O)N(C)CCCOc2c(C)cccc2C)c1=O` was tested. Which “Percent Effect” value did it give?
Its value is -81.04%.

Which “Percent Effect” value does the source give for `CCC[C@H]1CN(S(=O)(=O)c2cc(C)ccc2C)C[C@@H]1N` here?
The value was -30.29%.

Which “Percent Effect” value does the source give for `CC[C@H](CO)NC(=O)c1coc(COc2cccc(F)c2F)n1` here?
The value was -21.32%.

Which “Percent Effect” value does the source give for `Cc1nc(CNC(C)c2ccc(S(=O)(=O)N(C)C)cc2)no1` (stereo not given) here?
The value was -3.104%.

How did the “Percent Effect” value turn out when `Cc1nc(C)n(CC2CCCCN2CCCC#N)n1` (stereo not given) was run?
The value was 3.604%.

Which “Percent Effect” value does the source give for `O=C(CCCn1cncn1)N1CCCC1c1nc(-c2ccccc2)no1` (stereo not given) here?
Its value is 16.9%.

With `Cc1cnn(C2CCCN(C(=O)c3cnc4ccccc4n3)C2)c1` (stereo not given) as the compound, how does the “Percent Effect” value read?
The value was -3.195%.

`COc1ccc(-n2nnc(C(N)=O)n2)cc1` was tested. Which “Percent Effect” value did it give?
The value was 106.9%.

How did the “Percent Effect” value turn out when `O=C(N1CCCC1)N1C[C@@H]2CN(Cc3ccoc3)CCO[C@@H]2C1` was run?
Its value is 26.69%.

`N#CC1COCCN1S(=O)(=O)c1ccc2ccccc2c1` (stereo not given) was tested. Which “Percent Effect” value did it give?
The value was -7.007%.

`Cc1ccccc1-n1cc(-c2ccnc(N3CCCC(CN)C3)n2)cn1` (stereo not given) was tested. Which “Percent Effect” value did it give?
The value was 108.9%.

`CC(C)(C)CCN1CCN(Cn2nccc2-c2cccnc2)CC1` was tested. Which “Percent Effect” value did it give?
The value was -19.45%.

Which “Percent Effect” value does the source give for `CN(C)[C@@H]1CN(Cc2cccnc2)C[C@H]1c1cn(C)c2ccccc12.Cl` here?
Its value is 79.34%.

`COc1cc(CN2CCCC2)ccc1OC12CCCN(CC1)C2` (stereo not given) was tested. Which “Percent Effect” value did it give?
The value was 119.4%.

For `Cc1cnn(CC(C)NCc2csc(-c3cnn(C)c3)n2)c1` (stereo not given), which “Percent Effect” value is on record?
Its value is 15.88%.

Which “Percent Effect” value does the source give for `O=C(NCCc1ccc(Cl)cc1)c1coc(CN2CCOCC2)c1` here?
The value was -3.788%.

How did the “Percent Effect” value turn out when `O=C(c1ccc2c(c1)CCC2)N1CCCCC1C1OCCO1` (stereo not given) was run?
The value was -21.29%.

With `Cn1nccc1C1CCN(Cc2csc(-c3ncccn3)n2)CC1` as the compound, how does the “Percent Effect” value read?
Its value is 5.984%.

`Cc1c[nH]nc1C1CCCN1Cc1ncc[nH]1.O=CO` (stereo not given) was tested. Which “Percent Effect” value did it give?
The value was 85.61%.

`Cn1ccc(C(=O)Nc2cc(F)ccc2OCC2CCCO2)cc1=O` (stereo not given) was tested. Which “Percent Effect” value did it give?
Its value is 108.3%.

`CCc1cc(CN(C)Cc2nc(-c3sccc3C)oc2C)on1` was tested. Which “Percent Effect” value did it give?
The value was -5.101%.

With `O=C(CN1CCN(c2ncccn2)[C@@H]2CS(=O)(=O)C[C@@H]21)N1CCCCC1` as the compound, how does the “Percent Effect” value read?
Its value is -9.163%.

`Nc1cc(-c2cccs2)nn(CC(=O)N2CCc3ccccc32)c1=O` was tested. Which “Percent Effect” value did it give?
The value was 164.1%.

How did the “Percent Effect” value turn out when `CC(=O)c1cc(CC(=O)N2CCCC2c2nc(C(C)C)no2)cs1` (stereo not given) was run?
The value was -13.65%.

With `Cc1ccccc1C(=O)N1C[C@@H]2COC[C@]2(COCc2cccnc2)C1.O=C(O)C(F)(F)F` as the compound, how does the “Percent Effect” value read?
The value was -1.339%.

How did the “Percent Effect” value turn out when `O=C(c1ccoc1)N1CC[C@H]2[C@H]1CCN2S(=O)(=O)C1CC1` was run?
The value was -16.54%.

Which “Percent Effect” value does the source give for `CN(C)C(=O)[C@@H]1C[C@@H]2[C@@H](CCN2Cc2nccs2)O1.O=C(O)C(F)(F)F` here?
The value was 111.2%.

For `CCOC(=O)CNC(=O)N1CCOC(CCc2ccccc2)C1` (stereo not given), which “Percent Effect” value is on record?
The value was -4.892%.

Which “Percent Effect” value does the source give for `COC(=O)N1CCC(Nc2cccc(F)c2C#N)CC1` here?
Its value is 6.326%.

With `c1ccc2oc(CCCN3CCCC(Cn4cncn4)C3)nc2c1` (stereo not given) as the compound, how does the “Percent Effect” value read?
Its value is 99.07%.

How did the “Percent Effect” value turn out when `CN(CCCc1cnn(C)c1)C(=O)Nc1cccc(C#N)c1` was run?
Its value is -5.075%.

`COc1cc(C(=O)NCC2CCCO2)nc2c(C)cc(F)cc12` (stereo not given) was tested. Which “Percent Effect” value did it give?
The value was 102.3%.

Which “Percent Effect” value does the source give for `O=C(O)[C@@H]1CN(C(=O)CCc2ccccn2)C[C@H]1c1ccccc1` here?
Its value is 11.77%.

For `CCS(=O)(=O)NCC(=O)N1CC2(CCCC2)c2c(F)cccc21`, which “Percent Effect” value is on record?
Its value is -9.992%.

With `COCCCNC(=O)c1cn(C(C)C)cc2c(=O)[nH]nc1-2` as the compound, how does the “Percent Effect” value read?
The value was 104.5%.

Which “Percent Effect” value does the source give for `CN(C)C(=O)N1CCn2cc(CNC(=O)CC3CC3)nc2C1` here?
The value was -12.44%.

For `Cc1nc(CN2CCCC(N(C)Cc3c(C)noc3C)C2)no1` (stereo not given), which “Percent Effect” value is on record?
The value was 5.065%.

For `NC(=O)N1CCCN(CCCSCc2ccccc2)CC1`, which “Percent Effect” value is on record?
Its value is -22.93%.

How did the “Percent Effect” value turn out when `CC(C)N(C)C(=O)C1=NOC2(CCN(C(=O)c3ccncc3)C2)C1` (stereo not given) was run?
Its value is 5.935%.

Which “Percent Effect” value does the source give for `Cc1ncsc1C(=O)N1CCN(Cc2ccccc2)CC1C` (stereo not given) here?
The value was 4.154%.

With `O=C(N1CCOCC1)N1CCOC[C@H](Oc2ccc(C(F)(F)F)cc2)C1` as the compound, how does the “Percent Effect” value read?
Its value is -17.33%.

For `CC(C)NC(=O)CC1COC2(CCN(Cc3cccnc3)CC2)C1.O=C(O)C(F)(F)F.O=C(O)C(F)(F)F` (stereo not given), which “Percent Effect” value is on record?
Its value is 94.4%.

`O=C(O)[C@]12CN(CC3CCC3)C[C@H]1CN(c1cnccn1)C2` was tested. Which “Percent Effect” value did it give?
Its value is 5.69%.

For `O=C(CCNc1ccc(Br)cn1)NCc1ccncc1`, which “Percent Effect” value is on record?
The value was 2.511%.

How did the “Percent Effect” value turn out when `O=C(C1CC1)N(CCc1ccccc1)C1CCOC1` (stereo not given) was run?
Its value is -3.562%.

Which “Percent Effect” value does the source give for `Cc1cccc(CN2CC[C@@H]3O[C@@H](C(=O)N4CCN(C)CC4)C[C@@H]32)n1` here?
The value was 123%.

How did the “Percent Effect” value turn out when `Cc1cccc(N(CCC(N)=O)CC(=O)Nc2cc(Cl)ccc2Cl)c1` was run?
Its value is -1.848%.

With `CCn1ccnc1-c1nccn1-c1ccccc1CN1CCOCC1` as the compound, how does the “Percent Effect” value read?
The value was -5.226%.

`Cc1ccc(C)c(NC(=O)C(C)N2CCCN(c3nccs3)CC2)c1` (stereo not given) was tested. Which “Percent Effect” value did it give?
Its value is 18.26%.

For `Cc1cc(N2CCCC(c3nccnc3N(C)C)C2)ncn1` (stereo not given), which “Percent Effect” value is on record?
The value was 90.88%.

With `CCc1ncc2c(n1)CN(C(=O)c1c(C)[nH]c3c1C(=O)CCC3)C2` as the compound, how does the “Percent Effect” value read?
Its value is 17.5%.

With `COc1ccccc1CN1CC(O)CN(S(=O)(=O)C(C)C)CC1=O` (stereo not given) as the compound, how does the “Percent Effect” value read?
The value was 100.2%.

Which “Percent Effect” value does the source give for `COc1ccc2c(c1)CCCN(C(C)C(=O)NC(C)C)C2` (stereo not given) here?
Its value is -4.844%.

With `Cc1cc(C)nc(N(C)CCN(C)C2CCCC2)n1` as the compound, how does the “Percent Effect” value read?
Its value is 8.027%.

With `Cc1nc(CNCC2CCCN2c2cccnn2)cs1` (stereo not given) as the compound, how does the “Percent Effect” value read?
Its value is -2.276%.

For `CCCC(=O)N(CCCN1CCOCC1)c1nc2c(C)ccc(Cl)c2s1.Cl`, which “Percent Effect” value is on record?
Its value is 32.82%.

Which “Percent Effect” value does the source give for `COc1ccc(CN2C[C@H]3CN(Cc4ccncc4)C(=O)[C@H]3C2)cc1.O=C(O)C(F)(F)F.O=C(O)C(F)(F)F` here?
Its value is -3.011%.
